85 molecules from PubChem BioAssay AID504651 (National Center for Advancing Translational Sciences (NCATS), 2011) can be followed below.

The campaign covered roughly 360,000 compounds. About 130 (0.036%) were called active. Rule as the data show it: active = potentiation above about 30%; inactive = the rest. The sample as a whole holds a higher share of actives than the screen did.

D(1A) dopamine receptor (Homo sapiens), sequence (P21728 whole entry, looked up): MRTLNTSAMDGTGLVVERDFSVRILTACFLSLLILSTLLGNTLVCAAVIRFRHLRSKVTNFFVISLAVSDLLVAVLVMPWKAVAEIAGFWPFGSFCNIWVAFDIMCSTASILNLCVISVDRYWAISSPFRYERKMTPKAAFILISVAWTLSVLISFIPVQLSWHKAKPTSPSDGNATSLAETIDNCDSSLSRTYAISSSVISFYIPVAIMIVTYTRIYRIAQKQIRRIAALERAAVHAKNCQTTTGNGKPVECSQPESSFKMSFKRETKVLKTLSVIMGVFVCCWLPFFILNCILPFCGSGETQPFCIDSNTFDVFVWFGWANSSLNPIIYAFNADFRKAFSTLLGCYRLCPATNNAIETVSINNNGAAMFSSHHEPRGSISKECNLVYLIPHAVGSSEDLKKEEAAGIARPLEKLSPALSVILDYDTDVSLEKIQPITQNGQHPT

This experiment deals with D(1A) dopamine receptor (Homo sapiens) (UniProt P21728). Description: Potentiators of Human D1 Dopamine Receptor: qHTS. Also: 0% is about no effect. The conditions noted are these: HEK293 TREx D1 cells, calcium flux, dopamine EC20 potentiation; at 10 µM; hits give high values. The text has this:
Dopamine receptors (DARs) are involved in the etiology and/or therapy of a number of neuropsychiatric and endocrine disorders. For instance, all receptor-based antiparkinsonian drugs work via stimulating the D1 DAR subtype whereas all FDA-approved antipsychotic agents are antagonists of this receptor. […] There are three different types of allosteric modulators that we are seeking, two of which will stimulate or augment receptor signaling, allosteric agonists and potentiators, while the third, allosteric antagonists, will attenuate receptor signaling. The present primary screening assay measures compound potentiation of an EC20 dopamine response by tracking calcium flux in a […], inducible Hek293 Trex D1 cell line.
NIH Chemical Genomics Center [NCGC]
NIH Molecular Libraries Probe Centers Network [MLPCN]
Assay Submitter (PI): David Sibley
Freshly passaged cells are plated in 1536 well black, clear bottom plates at a density of 4000 cells/well in 3 ul of complete media containing 1x tetracycline inducer. After an overnight incubation at 30 C in 5% CO2, cells are loaded with 2 ul of the no wash Calcium Assay Kit (ABD Bioquest) and incubated at room temperature for 30 to 90 minutes. A 10 cycle (1 second/cycle) baseline measurement is taken and then the FDSS online 1536 pintool delivers 23 nl of compound library (as well as dopamine controls) to the plate. The plate is measured for kinetically at 1 cycle/sec for 180 seconds and is considered to be the agonist portion of the assay (eg, compounds which activate a positive calcium response during this portion are flagged as potential agonists). Following the 180 second read, 1 ul of an EC20 of dopamine is delivered by an onboard pipette head. Measurements are taken kinetically for an additional 180 seconds.
Regarding `Cc1ccc2ccc3c(c2n1)NS(=O)(=O)c1ccccc1-3`, the potentiation is 1.45% (inactive).

Take `COc1ccc(CCNS(=O)(=O)c2cc(-c3cc(C)no3)ccc2C)cc1OC`: the potentiation was -4.9% (inactive).

On to `Oc1ccc(Cl)cc1C1C=C(c2ccc3c(c2)OCO3)NC(c2ccc(F)c(Br)c2)N1` (stereo not given), for which the potentiation was 1.65% (inactive).

With `COc1ccc2c(Sc3ccc(C)cc3)c(C(=O)NC(C)c3ccccc3)[nH]c2c1` (stereo not given), the potentiation is -3.25% (inactive).

Take `CCOc1ccccc1C(=O)NC1(C(F)(F)F)NC(=O)N(CCc2ccc(OC)c(OC)c2)C1=O` (stereo not given): the potentiation is -3.95% (inactive).

Consider `Cc1onc(-c2ccc(F)cc2F)c1C(=O)Nc1cccc(C(F)(F)F)c1`, for which the potentiation is 0.65% (inactive).

Take `O=C(COc1ccc(Cl)cc1)N(Cc1ccco1)Cc1ccco1`: the potentiation was 1.05% (inactive).

As for `O=c1n(Cc2cccc(C(F)(F)F)c2)c2ccccc2c2nc(-c3ccccc3)nn12`, the potentiation was 0.85% (inactive).

Consider `N#Cc1nc(Nc2cccc(Cl)c2)nc(NC2CCCC2)n1`, for which the potentiation is -2.6% (inactive).

With `N#CN1CCC(NC(=O)c2ccc(F)cc2)CC1`, the potentiation was -0.05% (inactive).

For `CC(=O)c1ccc(NC(=O)CSc2nnc(NC(=O)Nc3ccccc3)s2)cc1`, the potentiation is 4.75% (inactive).

For `Brc1ccc(C2CC(c3ccccc3)=Nc3ccccc3N2)cc1` (stereo not given), the potentiation is -5.6% (inactive).

As for `O=C(NCC12CC3CC(CC(C3)C1)C2)c1cc2nc(-c3ccccc3)cc(C(F)(F)F)n2n1`, the potentiation was 0.55% (inactive).

`COc1ccc(Cl)cc1NC(=O)Cn1c(=O)c2ccccc2n2nncc12`: the potentiation was 1.65% (inactive).

For the molecule `Cc1ccc(-c2nc(SCc3ccc(Br)cc3)n3[nH]c(=O)cc3n2)cc1`, the potentiation was -0.15% (inactive).

`CCc1nn(CC(=O)NCC(C)c2ccccc2)c(=O)c2cc3occc3n12` (stereo not given): the potentiation was -5.55% (inactive).

Turning to `CC(NC(=O)c1cc(Sc2ccc(F)cc2F)nc2ccccc12)c1ccccc1` (stereo not given), the potentiation is -2.8% (inactive).

As for `Cc1cc(C)cc(NC(=O)c2cnc3sc(N4CCCC4)nn3c2=O)c1`, the potentiation is -4.45% (inactive).

As to `COc1ccccc1N1CCN(CCCNC(=O)c2cnn(-c3ccccc3Cl)c2C2CCN(C(=O)OC(C)(C)C)CC2)CC1`, the potentiation was -8.55% (inactive).

Consider `COc1ccc(S(=O)(=O)Nc2cccc3cccnc23)c(N)c1`, for which the potentiation was -3.75% (inactive).

`Nn1c(SCC(=O)NC2CCCC2)nnc1-c1ccccc1F`: the potentiation was -7.1% (inactive).

As for `CCC(=O)N1CCc2cc(CNS(=O)(=O)c3ccc(Br)s3)ccc21`, the potentiation is -0.5% (inactive).

With `COc1ccc(CCNc2nc(-c3ccc(F)cc3)cc(C(F)(F)F)n2)cc1OC`, the potentiation is 3.1% (inactive).

For `CCCC(=O)Nc1cc(C(=O)NCc2ccc(OC)cc2)ccc1S(=O)(=O)c1ccc(Cl)cc1`, the potentiation is -6.15% (inactive).

With `COc1ccc(OC)c(-c2nc(C(N)=O)c3c(n2)n(-c2ccc4c(c2)OCO4)c(=O)n3C)c1`, the potentiation was 0.75% (inactive).

In the case of `CCOc1ccc(C2C(C#N)=C(N)N(N(C)C)C3=C2C(=O)CCC3)cc1` (stereo not given), the potentiation is -0.15% (inactive).

Take `O=S(=O)(c1ccccc1)c1nc(-c2ccc(Cl)cc2Cl)oc1N1CCCCC1`: the potentiation was -2.95% (inactive).

In the case of `O=C(CC1N=C2c3ccccc3N=C(SCc3ccc(F)cc3)N2C1=O)NCc1cccs1` (stereo not given), the potentiation is -0.25% (inactive).

As for `CCN1C(=O)c2ccccc2S(=O)c2ccc(C(=O)NCc3ccc(F)cc3)cc21` (stereo not given), the potentiation is 3% (inactive).

Turning to `O=C(CSc1nc2nccnc2c(=O)n1CCc1c[nH]c2ccccc12)Nc1ccccc1F`, the potentiation was -3.65% (inactive).

With `CCOC(=O)C1CCCN(C(=O)c2ccc3c(c2)sc2nc(-c4ccc(CC)cc4)cn23)C1` (stereo not given), the potentiation is -1.95% (inactive).

With `COc1cc(OC)cc(C(=O)N[C@H](C(=O)OCC(=O)NC(C)c2ccccc2)C(C)C)c1` (stereo not given in full), the potentiation is 36.6% (active).

With `CCOc1ccc(S(=O)(=O)c2cn(Cc3ccc(OC)cc3)c3ccc(F)cc3c2=O)cc1`, the potentiation is -1.95% (inactive).

With `CN1CCN(c2ccccc2NC(=O)COc2ccc(C3CCCCC3)cc2)CC1`, the potentiation was 37.7% (active).

Regarding `Cn1nnnc1SCCCNCc1cccc(OCc2ccc(Cl)cc2)c1`, the potentiation is 0.9% (inactive).

In the case of `Cc1nc2ccn(Cc3cccs3)c(=O)c2cc1C(=O)NCc1ccc(Cl)cc1`, the potentiation is -6.65% (inactive).

Turning to `COc1ccc(-n2ccn(CC(=O)Nc3ccc(C)c(C)c3)c(=O)c2=O)cc1OC`, the potentiation is -0.8% (inactive).

Turning to `CCOc1ccccc1NC(=O)COc1ccc(S(=O)(=O)N2CCCC2)cc1`, the potentiation was -4.6% (inactive).

With `O=C(CNC(=O)c1ccc(Cl)cc1Cl)OC(C(=O)Nc1cc(C(F)(F)F)ccc1Cl)c1ccccc1` (stereo not given), the potentiation was -4% (inactive).

On to `Cc1ccc(NC(=O)c2ccc(CN3CC(=O)N4CCCCC4C3=O)cc2)c(Cl)c1` (stereo not given), for which the potentiation is 1.5% (inactive).

As to `Cc1ccc(-c2cc(N)n(Cc3cccc(Cl)c3)n2)cc1`, the potentiation was -4.4% (inactive).

Regarding `Cc1c(-c2nc(-c3ccc4c(c3)OCO4)no2)nnn1-c1ccc(Br)cc1F`, the potentiation is -2.8% (inactive).

On to `O=C(Cn1cc(SCc2cccc(Cl)c2)c2ccccc21)N1CCCCC1`, for which the potentiation is -2.05% (inactive).

`CC(C)(C)OC(=O)N1CCC(c2c(C(=O)N3CCc4ccccc4C3)cnn2-c2ccc(F)cc2)CC1`: the potentiation was -4.3% (inactive).

For the molecule `CCCCS(=O)(=O)c1oc(-c2cccs2)nc1S(=O)(=O)c1ccccc1`, the potentiation is -0.2% (inactive).

For `CC1CCC2(CC1)N=C(c1ccccc1)C(=O)N2CC(=O)Nc1ccc(F)c(Cl)c1` (stereo not given), the potentiation was -3.15% (inactive).

Consider `Cc1ccc(Cn2c(C)c3cnn(CC(=O)NCc4ccccc4)c(=O)c3c2C)cc1`, for which the potentiation is -1.5% (inactive).

With `CCN1CCN(c2cc(C)c3cc(NC(=O)c4cc(Cl)ccc4OC)ccc3n2)CC1`, the potentiation is -1.15% (inactive).

As to `Cc1nc(SCC(=O)N2CCN(c3ccccc3)CC2)[nH]c(=O)c1C`, the potentiation was 5.55% (inactive).

Turning to `CC(C)S(=O)(=O)c1oc(-c2ccc(F)cc2)nc1S(=O)(=O)c1ccc(F)cc1`, the potentiation was 3.35% (inactive).

Take `N#Cc1nc(Nc2cc(F)cc(Cl)c2)nc(NC2CCCC2)n1`: the potentiation is -0.2% (inactive).

`Cn1c(=O)n(Cc2c(F)cccc2Cl)c(=O)c2c1nc1n2CCN1c1ccc(F)cc1`: the potentiation is -3.15% (inactive).

Regarding `CCCCCn1c(=O)[nH]c2cc(C(=O)Nc3cc(C)cc(C)c3)ccc2c1=O`, the potentiation was 1.1% (inactive).

Take `O=C(CS(=O)(=O)c1cccc2nsnc12)N1CCN(c2cccc(Cl)c2)CC1`: the potentiation was 0.15% (inactive).

As to `COc1ccccc1-c1cc(C(F)(F)F)nc(S(=O)(=O)CCCC(=O)Nc2ccc(F)cc2F)n1`, the potentiation is -0.1% (inactive).

For `COc1cc2c(cc1OC)C(c1cccc([N+](=O)[O-])c1)=NCC2`, the potentiation was -1.3% (inactive).

As for `CN1C(=O)/C(=C\c2ccc(-c3ccccc3)o2)SC1=S`, the potentiation is 39.7% (active).

In the case of `Cc1cc2c(s1)c1cnn(Cc3c(F)cccc3Cl)c(=O)c1n2C`, the potentiation was -3.2% (inactive).

Consider `Cc1c(Cl)cccc1NC(=O)c1noc2c1CCCC2`, for which the potentiation was 2.2% (inactive).

With `CCn1c2ccccc2c2nnc(SCC(=O)O)nc21`, the potentiation was -1.3% (inactive).

Turning to `CCCS(=O)(=O)c1ncc(Cl)c(C(=O)Nc2scc(-c3ccccc3)c2C(=O)OCC)n1`, the potentiation is -3.7% (inactive).

With `CCc1cc2c(cc3c(=O)n(CC(=O)N4CCN(c5cc(Cl)ccc5C)CC4)ncn32)s1`, the potentiation is -2.7% (inactive).

Regarding `Cc1cc(C)c2oc(C(=O)Nc3c(C(=O)Nc4ccccc4)oc4ccccc34)cc(=O)c2c1`, the potentiation is 0.8% (inactive).

As to `Cc1ccc(-c2cc(C(=O)Oc3ccccc3Cl)no2)cc1C`, the potentiation was 0.6% (inactive).

Take `CCOc1ccc(C2C3=C(CCCC3=O)N(CC(=O)O)C3=C2C(=O)CCC3)cc1`: the potentiation was 36% (active).

For the molecule `O=[S+]([O-])(c1ccc(OC(F)(F)F)cc1)N1CCN([S+](=O)([O-])c2ccc3c(c2)OCCO3)CC1`, the potentiation was 5.85% (inactive).

For the molecule `CCOC(=O)c1cccc(NC(=O)c2cc(CN3CCCC3)on2)c1`, the potentiation is -7.25% (inactive).

Take `CC(C)c1ccc(C2CC(=O)N3CN(C4CCCCC4)CSC3=C2C#N)cc1` (stereo not given): the potentiation was 9.05% (inactive).

In the case of `O=[S+]([O-])(c1ccc2c(c1)OCCO2)N1CCN([S+](=O)([O-])c2c(Cl)cc(Cl)cc2Br)CC1`, the potentiation was -3.2% (inactive).

Consider `COc1ccccc1N1CCN(C(CNC(=O)C(=O)NCc2ccc(C)cc2)c2cccnc2)CC1` (stereo not given), for which the potentiation is 3.55% (inactive).

Consider `Cc1ccc(C(=O)NC2CCN(C#N)CC2)cc1`, for which the potentiation was -6.15% (inactive).

On to `Cc1cccc(C)c1-n1ncc(C(=O)NCCCN2CCCCC2)c1C1CCN(C(=O)OC(C)(C)C)CC1`, for which the potentiation was 31.8% (active).

`CCCOc1ccc(NC(=O)CC2C(=O)N(c3ccccc3)C(=O)N2Cc2ccco2)cc1` (stereo not given): the potentiation was -2.9% (inactive).

On to `CCOc1ccc(N2CC(C)Cn3c2nc2c3c(=O)n(Cc3c(F)cccc3Cl)c(=O)n2C)cc1` (stereo not given), for which the potentiation is 1.1% (inactive).

For `COc1ccccc1CNCc1ccc(C(=O)O)s1`, the potentiation is -0.25% (inactive).

On to `Nn1c(SCC(=O)NC(=O)NC2CCCC2)nnc1-c1ccccc1F`, for which the potentiation is -9.3% (inactive).

For the molecule `COc1ccc(N2CCN(C(=O)[C@@H](NC(=O)c3cc(OC)cc(OC)c3)C(C)C)CC2)cc1`, the potentiation is -4.25% (inactive).

`COc1ccc(Cl)cc1NC(=O)CCn1c(=O)c2cccn2c2ccccc21`: the potentiation was -4.3% (inactive).

With `Cc1ccc(S(=O)(=O)NC(N)=NCCC[C@@H](NC(=O)CNC(=O)c2ccccc2)C(=O)Nc2cc(C(F)(F)F)ccc2Cl)cc1`, the potentiation is 5.3% (inactive).

`O=C(c1ccc2c(c1)N(Cc1ccc(Cl)cc1)C(=O)c1ccccc1S2(=O)=O)N1CCCCC1`: the potentiation was -1.9% (inactive).

As to `CCc1ccccc1NC(=O)CSc1nnc(-c2ccccc2)c(-c2ccccc2)n1`, the potentiation is 1% (inactive).

On to `Cc1ccc(CCNC(=O)Cn2c(-c3cccs3)cc3cc(F)ccc32)cc1`, for which the potentiation was -3.65% (inactive).

In the case of `O=C(COc1ccccc1)NCc1ccc2c(c1)CCN2C(=O)c1ccc(F)cc1`, the potentiation was -2.1% (inactive).

On to `Cn1nnnc1Sc1ncnc2scc(-c3ccccc3[N+](=O)[O-])c12`, for which the potentiation is 9.9% (inactive).

As for `CCOc1cccc(CNC(=O)c2ccc(N3CCCC3)c(NC(=O)Nc3ccccc3CC)c2)c1`, the potentiation is -0.4% (inactive).
